Results from publication PMC8384837, “Expanding the binding specificity for RNA recognition by a PUF domain”.

What was measured:
Assay in all cases: yeast three-hybrid, YBZ-1, SC-Leu-His + 0.5 mM 3-AT, 4 days
Settings in all cases: tags: N-Gal4 AD-HA kept; label: inside an RPR1-promoter hybrid RNA with tandem MS2 sites; ssRNA
PUM1 PUF domain R1-RLN = PUM1 PUF domain R1-RLN (Homo sapiens, UniProt Q14671 828-1176, S863R;R864L;Q867N)
Summary of the method: (§1)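 A centromeric plasmid in strain YBZ-1 co-expressed Pumilio-1 PUF domain libraries, randomized at the three base-contacting residues of each repeat, with matching RNA elements; the strain carries a LexA–MS2 coat fusion and a HIS3 reporter. After four days on SC-Leu (input) or SC-Leu-His + 0.5 mM 3-AT (selection), the repeat regions were PCR-amplified and Illumina-sequenced. The interaction score is the log change in variant frequency from input to selection, using log2 and a pseudocount of 1 where absent.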

PUM1 PUF domain R1-KFM = PUM1 PUF domain R1-KFM (Homo sapiens, UniProt Q14671 828-1176, S863K;R864F;Q867M)
Summary of the method: as §1

PUM1 PUF domain R3-FRT = PUM1 PUF domain R3-FRT (Homo sapiens, UniProt Q14671 828-1176, C935F;Q939T)
Summary of the method: as §1

PUM1 PUF domain R5-AYY = PUM1 PUF domain R5-AYY (Homo sapiens, UniProt Q14671 828-1176, C1007A;R1008Y;Q1011Y)
Summary of the method: as §1

PUM1 PUF domain R5-SKR = PUM1 PUF domain R5-SKR (Homo sapiens, UniProt Q14671 828-1176, C1007S;R1008K;Q1011R)
Summary of the method: as §1

PUM1 PUF domain R5-RNV = PUM1 PUF domain R5-RNV (Homo sapiens, UniProt Q14671 828-1176, C1007R;R1008N;Q1011V)
Summary of the method: as §1

PUM1 PUF domain R5-DHG = PUM1 PUF domain R5-DHG (Homo sapiens, UniProt Q14671 828-1176, C1007D;R1008H;Q1011G)
Summary of the method: as §1

PUM1 PUF domain R5-MHS = PUM1 PUF domain R5-MHS (Homo sapiens, UniProt Q14671 828-1176, C1007M;R1008H;Q1011S)
Summary of the method: as §1

PUM1 PUF domain R7-GNG = PUM1 PUF domain R7-GNG (Homo sapiens, UniProt Q14671 828-1176, S1079G;E1083G)
Summary of the method: as §1

PUM1 PUF domain R3-RSA = PUM1 PUF domain R3-RSA (Homo sapiens, UniProt Q14671 828-1176, C935R;R936S;Q939A)
Summary of the method: as §1

Chain of PUM1 PUF domain R5-MHS (Q14671 828-1176 C1007M/R1008H/Q1011S): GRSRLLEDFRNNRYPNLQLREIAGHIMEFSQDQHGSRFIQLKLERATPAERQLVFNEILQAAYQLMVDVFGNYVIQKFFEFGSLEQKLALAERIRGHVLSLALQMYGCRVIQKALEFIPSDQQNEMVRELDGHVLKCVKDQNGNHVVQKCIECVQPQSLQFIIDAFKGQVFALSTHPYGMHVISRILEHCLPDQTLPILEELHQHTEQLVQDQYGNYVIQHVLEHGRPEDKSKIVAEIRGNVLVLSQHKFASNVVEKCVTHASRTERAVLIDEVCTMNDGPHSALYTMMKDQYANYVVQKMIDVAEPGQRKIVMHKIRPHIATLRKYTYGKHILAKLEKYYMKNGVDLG
Chain of PUM1 PUF domain R1-RLN (Q14671 828-1176 S863R/R864L/Q867N): as the sequence (Q14671 828-1176 C1007M/R1008H/Q1011S) above, with S36R, R37L, Q40N, M180C, H181R, S184Q counted along it
Chain of PUM1 PUF domain R5-RNV (Q14671 828-1176 C1007R/R1008N/Q1011V): as the sequence (Q14671 828-1176 C1007M/R1008H/Q1011S) above, with M180R, H181N, S184V counted along it
Chain of PUM1 PUF domain R1-KFM (Q14671 828-1176 S863K/R864F/Q867M): as the sequence (Q14671 828-1176 C1007M/R1008H/Q1011S) above, with S36K, R37F, Q40M, M180C, H181R, S184Q counted along it
Chain of PUM1 PUF domain R3-RSA (Q14671 828-1176 C935R/R936S/Q939A): as the sequence (Q14671 828-1176 C1007M/R1008H/Q1011S) above, with C108R, R109S, Q112A, M180C, H181R, S184Q counted along it
Chain of PUM1 PUF domain R7-GNG (Q14671 828-1176 S1079G/E1083G): as the sequence (Q14671 828-1176 C1007M/R1008H/Q1011S) above, with M180C, H181R, S184Q, S252G, E256G counted along it
Chain of PUM1 PUF domain R5-AYY (Q14671 828-1176 C1007A/R1008Y/Q1011Y): as the sequence (Q14671 828-1176 C1007M/R1008H/Q1011S) above, with M180A, H181Y, S184Y counted along it
Chain of PUM1 PUF domain R3-FRT (Q14671 828-1176 C935F/Q939T): as the sequence (Q14671 828-1176 C1007M/R1008H/Q1011S) above, with C108F, Q112T, M180C, H181R, S184Q counted along it
Chain of PUM1 PUF domain R5-SKR (Q14671 828-1176 C1007S/R1008K/Q1011R): as the sequence (Q14671 828-1176 C1007M/R1008H/Q1011S) above, with M180S, H181K, S184R counted along it
Chain of PUM1 PUF domain R5-DHG (Q14671 828-1176 C1007D/R1008H/Q1011G): as the sequence (Q14671 828-1176 C1007M/R1008H/Q1011S) above, with M180D, S184G counted along it

With “GGCUAGAACUAGUGGAUCCCCCGGCGCCCGGCGGCUCGAGCCCGGGUAAGUGUAAAUUGUCUGCAUGCCGCCGGGCGCCAUGCCUGCAGGUCGACUCUAGAAAACAUG” the binding signal (PUM1 PUF domain R1-RLN) was 2.1 log2 enrichment (interaction score).
For “GGCUAGAACUAGUGGAUCCCCCGGCGCCCGGCGGCUCGAGCCCGGGUAAGUGUAAAUCGUCUGCAUGCCGCCGGGCGCCAUGCCUGCAGGUCGACUCUAGAAAACAUG”, the binding signal (PUM1 PUF domain R1-RLN) was 2.71 log2 enrichment (interaction score) and the binding signal (PUM1 PUF domain R1-KFM) was 4.3 log2 enrichment (interaction score).
“GGCUAGAACUAGUGGAUCCCCCGGCGCCCGGCGGCUCGAGCCCGGGUAAGUGUAAGUAGUCUGCAUGCCGCCGGGCGCCAUGCCUGCAGGUCGACUCUAGAAAACAUG” was tested, and the binding signal (PUM1 PUF domain R3-FRT) was 4.75 log2 enrichment (interaction score).
For “GGCUAGAACUAGUGGAUCCCCCGGCGCCCGGCGGCUCGAGCCCGGGUAAGUGUAAAUAGUCUGCAUGCCGCCGGGCGCCAUGCCUGCAGGUCGACUCUAGAAAACAUG”, the binding signal (PUM1 PUF domain R5-AYY) was 3.24 log2 enrichment (interaction score).
For “GGCUAGAACUAGUGGAUCCCCCGGCGCCCGGCGGCUCGAGCCCGGGUAAGUGUCAAUAGUCUGCAUGCCGCCGGGCGCCAUGCCUGCAGGUCGACUCUAGAAAACAUG”, the binding signal (PUM1 PUF domain R5-SKR) was 5.88 log2 enrichment (interaction score) and the binding signal (PUM1 PUF domain R5-RNV) was 2.8 log2 enrichment (interaction score).
“GGCUAGAACUAGUGGAUCCCCCGGCGCCCGGCGGCUCGAGCCCGGGUAAGUGUUAAUAGUCUGCAUGCCGCCGGGCGCCAUGCCUGCAGGUCGACUCUAGAAAACAUG” was tested, and the binding signal (PUM1 PUF domain R5-RNV) was 2.58 log2 enrichment (interaction score), the binding signal (PUM1 PUF domain R5-DHG) was 4.67 log2 enrichment (interaction score) and the binding signal (PUM1 PUF domain R5-MHS) was 5.58 log2 enrichment (interaction score).
With “GGCUAGAACUAGUGGAUCCCCCGGCGCCCGGCGGCUCGAGCCCGGGUAAGUUUAAAUAGUCUGCAUGCCGCCGGGCGCCAUGCCUGCAGGUCGACUCUAGAAAACAUG” the binding signal (PUM1 PUF domain R7-GNG) was 5.55 log2 enrichment (interaction score).
For “GGCUAGAACUAGUGGAUCCCCCGGCGCCCGGCGGCUCGAGCCCGGGUAAGUGUAAUUAGUCUGCAUGCCGCCGGGCGCCAUGCCUGCAGGUCGACUCUAGAAAACAUG”, the binding signal (PUM1 PUF domain R3-RSA) was 3.54 log2 enrichment (interaction score).
For “GGCUAGAACUAGUGGAUCCCCCGGCGCCCGGCGGCUCGAGCCCGGGUAAGUGUGAAUAGUCUGCAUGCCGCCGGGCGCCAUGCCUGCAGGUCGACUCUAGAAAACAUG”, the binding signal (PUM1 PUF domain R5-MHS) was 2.4 log2 enrichment (interaction score).
